These sequences were tested against YIPF6 (assay: pooled miR-30 sensor sort-seq; sequence = guide strand). Conditions: shRNA.
TTTGAGTTGAGGGTGATGGTAA showed a sensor-assay potency score (higher = more potent) of -0.386. Work on TCACTATCTGCAGAGTCTCTTT yielded a sensor-assay potency score (higher = more potent) of -0.696. Sequence TTTCACTATCTGCAGAGTCTCT has a sensor-assay potency score (higher = more potent) of -0.747. For TTACAGGTCCTGGATCAGCCAA, the sensor-assay potency score (higher = more potent) was -1.45. TAAACAGCTAGGGCTCTGCGGT gave a sensor-assay potency score (higher = more potent) of -0.877. Sequence TTTAGATCACGCATGATGGTAT has a sensor-assay potency score (higher = more potent) of 0.00293. TTGAGGGTGATGGTAACTGCAC showed a sensor-assay potency score (higher = more potent) of -0.917. TTTTAGATCACGCATGATGGTA showed a sensor-assay potency score (higher = more potent) of -0.619. Sequence TCTCTTTGCAGCATTAATGCGA has a sensor-assay potency score (higher = more potent) of -0.247. With TAGGAATGGTGATTTCTCCTTC the sensor-assay potency score (higher = more potent) was 0.33. TTGTGAGATGGATATATCTGAA showed a sensor-assay potency score (higher = more potent) of -0.839. For TATCTGCAGAGTCTCTTTGCAG, the sensor-assay potency score (higher = more potent) was -1.39.

These sequences were tested against YJEFN3 in the same assay as above. Conditions: shRNA.
Sequence TTCGTTAATGAGCTGCACCTCA has a sensor-assay potency score (higher = more potent) of -0.35. In the case of TCATCGGGCACGAACCTGCCGG, the sensor-assay potency score (higher = more potent) is reported as -1.06. TCCATCTTCTCGCACTGGGTGG gave a sensor-assay potency score (higher = more potent) of -1.52. Sequence TAGCATGACCGCACAGCTCCAC has a sensor-assay potency score (higher = more potent) of -0.593. ATGACCGCACAGCTCCACGAGC was tested, and the sensor-assay potency score (higher = more potent) was -1.82. For TTGAGCGTGGCCAGCGCGCGGG, the sensor-assay potency score (higher = more potent) was -0.949. Work on ATGTCCATCTTCTCGCACTGGG yielded a sensor-assay potency score (higher = more potent) of -1.01. Sequence AATCGCTGCCGGTCTCTGCGTC has a sensor-assay potency score (higher = more potent) of -0.877. In the case of TTAATGAGCTGCACCTCAGTGG, the sensor-assay potency score (higher = more potent) is reported as 0.0127. For ATGGACAGCAGCTTGAGCGTGG, the sensor-assay potency score (higher = more potent) was 0.0409. In the case of ATAGGCTTCGTTAATGAGCTGC, the sensor-assay potency score (higher = more potent) is reported as 0.277. TGTCCATCTTCTCGCACTGGGT showed a sensor-assay potency score (higher = more potent) of -1.09.

What follows are sequences tested against YPEL3 in the same assay as above. Conditions: shRNA.
In the case of TTCAATGATGTACTTCCCCTCT, the sensor-assay potency score (higher = more potent) is reported as -0.135. With TTGAGTTCAATGATGTACTTCC the sensor-assay potency score (higher = more potent) was 0.797. In the case of TTTGAAATCCGCACCATGGCGG, the sensor-assay potency score (higher = more potent) is reported as -0.368. For TTCCCCTCTTTGTACTTCTGGC, the sensor-assay potency score (higher = more potent) was -0.928. TTCTCGCAGTGGATGTCGGCGA showed a sensor-assay potency score (higher = more potent) of -0.367. Sequence TTGTACTTCTGGCTGCTCTCAA has a sensor-assay potency score (higher = more potent) of 0.24. Sequence TATACCTCCGGTGACAATCATC has a sensor-assay potency score (higher = more potent) of -1.49. TTATGTACAAACGCTACAGAAC showed a sensor-assay potency score (higher = more potent) of -1.18. ATATACAGGAGCTAGATCCGTC was tested, and the sensor-assay potency score (higher = more potent) was 0.357. Work on TTGGAGATGAGGTCGTCGTGGT yielded a sensor-assay potency score (higher = more potent) of 0.122. Work on ACAATCATCCAAGTAGGCCTGA yielded a sensor-assay potency score (higher = more potent) of 0.225. With TCTTGCAGTTCTCGCAGTGGAT the sensor-assay potency score (higher = more potent) was -1.02.
Further: reference of the scale not given here.
